From PubChem BioAssay AID720709 (National Center for Advancing Translational Sciences (NCATS), 2013)
Among all 360,000 compounds or so, about 520 (0.14%) were called active. Not shown: some 3% with an inconclusive outcome. The call rests on the fitted dose curve; in most records, active means well fitted inhibition curve with a large enough effect; inconclusive means small, poorly fitted or top-dose-only effect; inactive means no such curve, though single readings can be large or run the other way. What follows is part of a selection rich in actives, with near analogues and random picks from the rest.

What follows are compounds tested against Rap guanine nucleotide exchange factor 3 (Homo sapiens) (UniProt O95398) (assay: qHTS for Antagonist of cAMP-regulated guanine nucleotide exchange factor 3 (EPAC1): primary screen). Details: EPAC1 GEF assay, Rap1b-BODIPY-GDP exchange fluorescence; series mostly up to 115 µM; activity change, negative = inhibition: at the top concentration.
Rap guanine nucleotide exchange factor 3 (Homo sapiens), sequence (O95398 whole entry, looked up): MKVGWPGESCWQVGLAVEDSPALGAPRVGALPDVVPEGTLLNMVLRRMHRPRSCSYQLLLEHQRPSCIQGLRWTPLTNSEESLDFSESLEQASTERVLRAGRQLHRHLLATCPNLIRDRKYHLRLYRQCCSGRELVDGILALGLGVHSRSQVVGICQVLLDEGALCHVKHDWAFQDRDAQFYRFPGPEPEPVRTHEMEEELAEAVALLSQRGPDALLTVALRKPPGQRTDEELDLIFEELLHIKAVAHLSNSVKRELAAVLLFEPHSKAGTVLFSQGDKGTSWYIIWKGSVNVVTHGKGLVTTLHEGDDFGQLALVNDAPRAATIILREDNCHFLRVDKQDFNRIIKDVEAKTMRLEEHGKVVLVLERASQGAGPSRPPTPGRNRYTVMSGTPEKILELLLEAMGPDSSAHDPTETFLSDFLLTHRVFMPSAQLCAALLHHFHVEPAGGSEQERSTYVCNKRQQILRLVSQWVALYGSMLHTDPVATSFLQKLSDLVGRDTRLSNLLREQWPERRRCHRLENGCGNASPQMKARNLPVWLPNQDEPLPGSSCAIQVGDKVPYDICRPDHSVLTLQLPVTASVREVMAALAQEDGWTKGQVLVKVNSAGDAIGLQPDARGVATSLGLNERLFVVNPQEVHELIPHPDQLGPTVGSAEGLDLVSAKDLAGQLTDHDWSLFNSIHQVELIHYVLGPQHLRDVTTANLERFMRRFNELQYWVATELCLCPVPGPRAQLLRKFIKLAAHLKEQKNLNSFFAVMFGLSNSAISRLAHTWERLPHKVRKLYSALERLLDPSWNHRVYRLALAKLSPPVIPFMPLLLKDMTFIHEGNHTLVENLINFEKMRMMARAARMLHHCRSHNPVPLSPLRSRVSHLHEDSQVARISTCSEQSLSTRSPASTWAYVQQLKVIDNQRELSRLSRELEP
Text: In multi-cellular eukaryotic organisms, the effects of cAMP are transduced by two ubiquitously-expressed intracellular cAMP receptors, the classic protein kinase A/cAMP-dependent protein kinase (PKA/cAPK) and the more recently discovered exchange protein directly activated by cAMP/cAMP-regulated guanine nucleotide exchange factor (EPAC/cAMP-GEF). Both PKA and EPAC are ubiquitously expressed in all tissues, and an increase in intracellular cAMP levels will lead to the activation of both PKA and EPAC. Therefore, careful dissections of the individual role and relative contribution of EPAC and PKA within the overall cAMP signaling in various model systems are critical for further elucidating the mechanism of cAMP signaling. To date no EPAC-specific antagonists and agonist, as well as isoform-specific agonists have been reported, and developing EPAC-specific pharmacological probes to determine the physiological functions that EPAC play in the overall cAMP-mediated signaling remains a major challenge within the research field. Furthermore, identified regulators of EPAC may lead to new mechanism-based therapeutic strategies specifically targeting the EPAC / cAMP-signaling components as EPAC has been implicated to play important roles in major human pathological conditions such as diabetes, heart disease, and cancer. This qHTS will be used to screen the Molecular Libraries Small Molecule Repository (MLSMR) as a concentration-titration series using the NCGC unique quantitative screening (qHTS) platform to find inhibitors for EPAC1. In addition, this assay will also be used as a counterscreen for the EPAC2 qHTS. This fluorescent based assay is developed and validated for EPAC1 that measures exchange using EPAC effector Rap1 complex with BODIPY-GDP, a GDP analog with a tethered fluorophores. Inhibitors are identified by monitoring the change in fluorescence signal as the exchanged free BODIPY-GDP has a reduced fluorescence compared to Rap1-bound BODIPY-GDP. Decrease in signal (inhibition) is the desired outcome for the EPAC1 antagonist while no activity in this assay is desired for the EPAC2 antagonist counterscreen. de Rooij, J., Zwartkruis, F. J., Verheijen, M. H., Cool, R. H., Nijman, S. M., Wittinghofer, A., and Bos, J.L. (1998) Nature 396, 474-477 [2] Kawasaki, H., Springett, G. M., Mochizuki, N., Toki, S., Nakaya, M., Matsuda, M., Housman, D. E., and Graybiel, A. M. (1998) Science 282, 2275-2279 NIH Chemical Genomics Center [NCGC] NIH Molecular Libraries Probe Centers Network [MLPCN] MLPCN Grant: NS066510 Assay Submitter (PI): Xiaodong Cheng, The University of Texas, Medical Branch
Briefly, three uL of reagents (100 nM EPAC1, 250 nM RAP1B-BODIPY-GDP, 50 uM GDP) were dispensed into a 1536-well Greiner black solid-bottom medium binding assay plate. Controls and test compounds (23 nL) were transferred to the plate via a Kalypsys pin tool equipped with a 1536-pin array. The plates were centrifuged at 1,000 rpm for 15 seconds followed by 5 minute incubation at room temperature. The assay plates were read at 5 minute intervals for 30 minutes in the ViewLux plate reader using 480nm excitation and 540nm emission filters. The results were normalized to the […] positive control ATA and DMSO.
Further: nearly all actives have a fitted effect of over 50% in size.
Potency means the concentration at half of the fitted maximal effect.
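Wherever activity change, negative = inhibition is given: plate controls were vehicle for no effect and positive control for full effect.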

Activity change, negative = inhibition, inactive:
Cc1ccc(S(=O)(=O)N2[C@@H](Cc3ccccc3)CO[C@H]2CC(=O)OCc2ccccc2)cc1 5.33%, O=C(NCc1ccc(F)cc1F)[C@@H]1CCCN1C(=O)[C@@H]1CCCN1C(=O)c1cccc(Cl)c1 5.96%, COc1cc(OC)cc(C2=Cc3ccccc3C(CC(=O)c3ccco3)N2c2ccc(-c3cnc(OC)nc3)cc2)c1 (configuration not stated) -2.98%, COc1cccc(/C=C(/CC(=O)Nc2ccc(N3CCOCC3)cc2)c2nc3ccccc3s2)c1 0.722%, CCOC(=O)[C@]12CCCC=C1N(CCC1=CCCCC1)C(=O)[C@H](CC(=O)NCCCCc1ccccc1)C2 -11.2%, Cc1cccc(C)c1NC(=O)C(c1ccc(C(F)(F)F)cc1)n1c(=O)c(-c2ccco2)nc2ccccc21 (configuration not stated) -14.7%, COC(=O)C1(C(=O)OC)C/C=C\CN(S(=O)(=O)c2ccccc2[N+](=O)[O-])CCC1 -24.3%, CCC(C(=O)Nc1c(C)cccc1C)n1c(-c2cc(C)cs2)nc2ccccc21 (configuration not stated) -5.26%, COc1ccc(CC(N)c2csc(NC(=O)Nc3ccc(C(C)C)cc3)n2)cc1 (configuration not stated) -15.8%, CC(C)C[C@@H]1COc2cc(N3CCC[C@@H]3CO)ccc2S(=O)(=O)N1 21.2%, COC(=O)[C@]12CCCCC=C1N(Cc1ccc3c(c1)OCO3)C(=O)[C@H](CC(=O)N1CCOCC1)C2 -8.74%, CO[C@@H]1CN(C)C(=O)c2cc(NC(=O)Nc3cc(F)ccc3F)ccc2OC[C@H](C)N(C(=O)c2ccccn2)C[C@@H]1C -5.4%, O=c1[nH]c(SCc2cccc(F)c2)nc2ccccc12 -4.22%, COC(=O)c1ccc2nc(-c3ccc(C)cc3)c(Cc3ccc(OC)cc3C)n2c1 -20.7%, C#CCNC(=O)C[C@@H]1C[C@@]2(C(=O)OCC)CCCC=C2N(Cc2ccco2)C1=O -7.54%, COC(=O)[C@]12CCCCC=C1N(Cc1ccc3c(c1)OCO3)C(=O)[C@H](CC(=O)NCc1cccs1)C2 8.77%, CN(Cc1cn(Cc2ccc(C(F)(F)F)cc2)nn1)C1CN(Cc2cn(Cc3ccc(C(F)(F)F)cc3)nn2)S(=O)(=O)C1 (configuration not stated) -28.3%, CCCCCNC(=O)C1C(=O)Nc2ccccc2C(=O)N1C(C)(C)C (configuration not stated) 1.6%, Cc1cc(Br)cn2c(Cc3ccsc3)c(-c3ccc(C#N)cc3)nc12 -4.89%, OCCC#Cc1ccc(N2C(c3ccsc3)=Cc3ccc(F)cc3C2c2c[nH]c3ccccc23)cc1 (configuration not stated) 1.44%, Cn1cnc(S(=O)(=O)N2C[C@@H](O)COC[C@@H]3O[C@H](CC(=O)NC4CCC4)CC[C@H]32)c1 -13.4%, C=C1C(=O)[C@]23C[C@H]1CCC2[C@@]1(C)C(C[C@@H]3O)[C@](C)(C(=O)O)CC[C@@H]1O (some centres not stated) -21.7%, CCOC(=O)[C@]12CCCC=C1N(Cc1ccc3c(c1)OCO3)C(=O)[C@H](CC(=O)N1CCN(C(=O)c3ccco3)CC1)C2 -27.1%, COc1ccc(C(=O)NCC[N+](C)(C)C)cc1 4.59%, CC(C)c1cc(Cn2c3ccccc3c(=O)n2C(C)Cn2cc(C3CC3)nn2)on1 (configuration not stated) -18.3%, CCOC(=O)[C@]12CCCC=C1N(Cc1ccc(Cl)cc1Cl)C(=O)[C@H](CC(=O)N1CCCCC1)C2 24.7%, CCOc1ccc(CCN2C(=O)C(=O)N([C@@H](Cc3ccc(O)cc3)CN3CCC[C@H]3CN3C(=O)C(=O)NC[C@@H]3CC(C)C)C[C@@H]2Cc2ccccc2)cc1 -22.3%, O=C(O)CC/C(=C\c1cc2c(cc1Br)OCO2)c1nc2ccccc2s1 -2.3%, O=C(Nc1ccc(F)cc1)C(CCc1ccccc1)N1CCN(CC(=O)N2CCCC2)CC1 (configuration not stated) 1.09%, COC(=O)[C@]12CCCCC=C1N(Cc1cccc3ccccc13)C(=O)[C@H](CC(=O)N1CCOCC1)C2 -27.4%, Cc1cccc(C)c1NC(=O)C(c1cccc(F)c1)N1CCN(C)CC1 (configuration not stated) 6.48%, COC(=O)C1=CN(c2c(C)cc(C)cc2C)C(N)=C(C#N)C1c1cccc(F)c1 (configuration not stated) 7.23%, O=S1(=O)CC(N2CCN(CCO)CC2)CN1Cc1cn(Cc2cccc(Cl)c2)nn1 (configuration not stated) -1.43%, CCOC(=O)[C@]12CCCC=C1N(CCC1=CCCCC1)C(=O)[C@H](CC(=O)N1CCCCC1)C2 5.77%, CCC(c1nc2ccccc2[nH]1)n1c(=O)c(-c2cccs2)nc2ccccc21 (configuration not stated) 12.6%, COc1ccc(C(=O)C(OP(=O)(OC)OC)c2ccccc2OC)cc1 (configuration not stated) -3.79%, CCC(C(=O)NC(C)(C)C)n1c(-c2ccccc2)nc2ccccc21 (configuration not stated) -11.7%, Oc1cccc2cc(-c3ccncc3)cnc12 3.21%, COc1cccc(CNC(=O)[C@@H]2CCCN2C(=O)[C@@H]2CCCN2C(=O)c2ccccc2)c1 -7.07%, CCN(CC)CCN(C)C(c1ccnc2ccccc12)c1nnnn1-c1ccc2c(c1)OCCO2 (configuration not stated) -3.49%, O=C1C(Sc2cccc(F)c2)=C[C@@]2(O)CC[C@@H](O)[C@]1(Sc1cccc(F)c1)[C@H]2O -1.01%, CC(C)(C)CC(=O)Nc1nc(C(N)Cc2ccc(C(F)(F)F)cc2)cs1 (configuration not stated) 12.1%, Cc1ccc(S(=O)(=O)N[C@H]2CCC[C@@H]2O)cc1 -24.4%, CN1OC[C@@H]2CN(S(=O)(=O)c3cccc4ccccc34)[C@H](c3ccc(N4CCCCC4)cc3)C[C@@H]21 1.95%, CC(=O)CSc1nc(CCc2ccccc2)c(C#N)c(=O)[nH]1 -14.8%, COC(=O)[C@@]12C[C@@H](CC(=O)N3CCCCC3)C(=O)N(Cc3ccc4c(c3)OCO4)C1=CCC(C)(C)C2 5.33%, Cc1cccc(C)c1-n1nnnc1C1(C)CCC(=O)N1CCOc1ccccc1 (configuration not stated) 14.7%, COc1ccc(N2c3ccccc3CN(Cc3ccccc3)[C@@H](C)[C@H]2Cc2ccc(-c3ccccc3)cc2)cc1 18.8%, CCc1nnc(NS(=O)(=O)c2ccc(NC(=O)c3cccc(OC(F)(F)C(F)F)c3)cc2)s1 6.32%, CC(=O)N1Cc2cc(C(=O)NCc3cccc(F)c3)nc(-c3cccc(C4=CCCC4)c3)c2[C@H]1CCO -4.59%, CCc1oc(-c2ccc(OC)cc2)c(C(=O)OCCCCCO)c1C(C)OCCO (configuration not stated) -11.4%, Cc1ccc(Cc2c(-c3ccc(Cl)cc3)nc3c4ccccc4ccn23)cc1 10.1% [at 57.5 µM]

Potency, active:
COc1ccc(C2=NN(c3nc4ccccc4s3)C(=O)C2)cc1 79.4 µM, C#CCOCCOCCOCCNc1nc(N2CCN(C(=O)CCCCCCCCCCNC(=O)[C@H]([C@@H](C)CC)n3cc(CCCCN=C(N)N)nn3)CC2)nc(N2CCN(C(=O)CCCCCCCCCCNC(=O)[C@H](CO)n3cc(CCCSC)nn3)CC2)n1 44.7 µM, O=C(Nc1ccc(S(=O)(=O)Nc2nccs2)cc1)c1cc(-c2ccncc2)nc2ccccc12 79.4 µM, Cc1c(CC(=O)N2CCN(C(=O)C3COc4ccccc4O3)CC2)c(=O)oc2c(O)c(O)ccc12 (configuration not stated) 100 µM, Cc1c(C(=O)OCC(=O)N2CCCC2=O)oc2ccccc12 79.4 µM
